Measurements published in PubChem BioAssay AID504577 (NMMLSC, 2011).
Hit rate of the full screen: of about 350,000 compounds, about 1,300 (0.37%) were called active. Rule as the data show it: active = response mostly above about 7.3% (no sharp cut-off); inactive = mostly below about 5.4%. Many of the other results were omitted from the sample, so actives are more common in it than they were.

assay: regulators of yeast V-ATPase proton pumping, primary screen, pHLuorin cytosolic pH fluorescence (AID 504577); conditions: S. cerevisiae, at 10 µM, active compounds read high

SMILES | response
O=C(COC(=O)Cc1ccccc1)Nc1ccc(F)cc1 | -1.24% (inactive)
O=c1[nH]c(CN2CC=C(c3ccccc3)CC2)nc2scc(-c3cccs3)c12 | -2.27% (inactive)
CCOC(=O)C(O)(c1ccc(N=Cc2ccccc2O)c(C)c1)C(F)(F)F (stereo not given) | -2.77% (inactive)
CNC(=O)N(C)c1nnc(C(C)(C)C)s1 | 2.46% (inactive)
CCN(CC)C(=O)c1ccc(NC(=O)c2sccc2-c2ccccc2)cc1 | -3.45% (inactive)
Cc1ccc(-n2c(C)cc(/C=C3\C(=O)NC(=O)N(C)C3=O)c2C)cc1C | -0.72% (inactive)
CC(=O)N(C1=NCCCS1)c1ccccc1F | 0.19% (inactive)
CC(=O)Nc1ccc(C(=O)C(Cc2ccccc2)N(C)C)cc1 (stereo not given) | 8.72% (active)
Cc1ccccc1N1C(=O)NC(=O)/C(=C\c2cc(C)n(C)c2C)C1=O | 13.8% (active)
Cc1nc2nc(C)c(CCC(=O)N3CCC4(CC3)OCCO4)c(C)n2n1 | -4.03% (inactive)
O=C1NC(=O)N(c2ccc(F)cc2)C(=O)/C1=C/c1ccc2c(c1)CCCN2Cc1ccccc1 | 1.07% (inactive)
COc1ccc(Br)cc1CNCCc1cccc(Cl)c1 | 1.48% (inactive)
CCCC(C)n1[nH]c(=O)c2c1NC(=O)CSC2c1ccc(OC)c(OC)c1 (stereo not given) | 1.43% (inactive)
CC12CCC(O)CC1CCC1C2CCC2(C)C(C(=O)CC(O)C(F)(F)F)CCC12 (stereo not given) | 5.09% (inactive)
CN1CCC[C@@H]1CCO[C@](C)(c1ccccc1)c1ccc(Cl)cc1 | -5.35% (inactive)
O=C1NC(=O)N(c2ccccc2)C(=O)/C1=C/c1ccc([N+](=O)[O-])s1 | 102% (active)
N=c1ccccn1Cc1ccccc1 | -1.95% (inactive)
Cc1c(C(=O)O)cccc1-n1c(C)cc(/C=C2\C(=O)NC(=O)N(c3ccc4c(c3)OCO4)C2=O)c1C | -0.49% (inactive)
COc1cccc(N2C(=O)NC(=O)/C(=C\c3ccc([N+](=O)[O-])s3)C2=O)c1 | 125% (active)
COc1ccc(N2C(=O)/C(=C/c3ccco3)C(=O)NC2=S)cc1 | 8.65% (inactive)
